# Laboratory results reported in PubChem BioAssay (NCI).
# Compounds without any hit were thinned out: in the full panel of roughly 79,000, 15% have a hit. A number with no mark means an inactive call. The source made the active and inactive calls. No stated cut-off is given here; in the data, active means growth inhibition above about 70%; inactive means the rest.
# Tests used:
# [1] = NCI Yeast Anticancer Drug Screen. Data for the rad52 strain (AID 147);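 further: 0% = growth of vehicle-treated control cultures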; conditions: S. cerevisiae rad52 mutant growth inhibition, stronger effect = higher value
# Method in brief: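 The repair-mutant yeast strain was incubated with compounds, then growth was read and inhibition derived relative to vehicle.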
# [2] = NCI Yeast Anticancer Drug Screen. Data for the wt1 strain (AID 149);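 further: 0% = growth of vehicle-treated wt1 cultures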; conditions: S. cerevisiae wt1 strain (SPY 50644) growth inhibition, stronger effect = higher value
# Method in brief: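 The wt1 strain was treated with compounds, and growth was compared with vehicle-treated cultures to give inhibition.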
# [3] = NCI Yeast Anticancer Drug Screen. Data for the rad50EPP+ strain (AID 151);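 further: 0% = growth of vehicle-treated control cultures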; conditions: S. cerevisiae rad50 mutant strain, stronger effect = higher value
# Method in brief: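 Vehicle-normalised growth inhibition; rad50EPP+ yeast strain, altered in DNA damage repair, compound-treated.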
# [4] = NCI Yeast Anticancer Drug Screen. Data for the mgt1 strain (AID 153); conditions: S. cerevisiae mgt1 mutant growth inhibition, stronger effect = higher value
# Method in brief: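 Vehicle-normalized growth inhibition is determined in mgt1 yeast, a strain selected for a defined alteration in DNA repair or cell cycle control.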
# [5] = NCI Yeast Anticancer Drug Screen. Data for the rad50 strain (AID 155);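 further: 0% = growth of vehicle-only cultures of the same strain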; conditions: S. cerevisiae rad50 strain growth inhibition, stronger effect = higher value
# Method in brief: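 Cells are treated with compound, grown, and their growth is then scored against vehicle-only cultures of the same repair-deficient yeast strain.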
# [6] = NCI Yeast Anticancer Drug Screen. Data for the mec2-1 strain (AID 157); conditions: S. cerevisiae mec2-1 strain, stronger effect = higher value
# Method in brief: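 Mutant yeast (mec2-1) grown with compound; growth inhibition relative to vehicle control reported.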
# [7] = NCI Yeast Anticancer Drug Screen. Data for the rad14 strain (AID 159);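 further: 0% = growth of vehicle-treated control cultures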; conditions: S. cerevisiae rad14 strain growth inhibition, stronger effect = higher value
# Method in brief: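 Readout: yeast growth inhibition, referenced to vehicle-only cultures. Strain bears a defined alteration in DNA damage repair.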
# [8] = NCI Yeast Anticancer Drug Screen. Data for the sgs1 mgt1 strain (AID 161);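 further: 0% = growth of cultures given vehicle only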; conditions: S. cerevisiae sgs1 mgt1 strain, stronger effect = higher value
# Method in brief: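 Percent growth inhibition was derived by comparing compound-exposed mutant yeast with vehicle-exposed cultures. The strain carries alterations in DNA damage repair.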
# [9] = NCI Yeast Anticancer Drug Screen. Data for the CLN2oe strain (AID 163);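 further: 0% = growth of vehicle-only control cultures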; conditions: S. cerevisiae CLN2oe strain, stronger effect = higher value
# Method in brief: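 Compounds are applied to yeast harbouring a defined cell-cycle control change; reduced growth compared with vehicle-treated controls gives the value.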
# [10] = NCI Yeast Anticancer Drug Screen. Data for the cln2 rad14 strain (AID 165);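 further: 0% = growth equal to vehicle treated cultures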; conditions: S. cerevisiae cln2 rad14 strain, stronger effect = higher value
# Method in brief: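 Readout is yeast growth inhibition versus vehicle-treated controls, using a strain with cln2 and rad14 alterations exposed to compound.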
# [11] = NCI Yeast Anticancer Drug Screen. Data for the bub3 strain (AID 167); conditions: S. cerevisiae bub3 mutant strain, stronger effect = higher value
# Method in brief: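 Part of a panel of yeast mutants defective in DNA damage repair or cell cycle regulation. Each strain is grown with compound, and inhibition is calculated relative to solvent-treated cultures.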
# [12] = NCI Yeast Anticancer Drug Screen. Data for the wt2 strain (AID 169);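 further: 0% = growth of vehicle-treated yeast cultures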; conditions: S. cerevisiae wt2 strain growth inhibition, stronger effect = higher value
# Method in brief: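 Against vehicle-treated controls, the growth of yeast exposed to each compound was compared, and the inhibition was recorded.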
# [13] = NCI Yeast Anticancer Drug Screen. Data for the mlh1 strain (AID 171);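 further: 0% = growth of vehicle-treated control cultures of the same strain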; conditions: S. cerevisiae mlh1 strain growth inhibition, stronger effect = higher value
# Method in brief: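 Measured: yeast growth. Reference: vehicle-treated controls. Organism: strain with a defined alteration affecting DNA damage repair or cell cycle control, treated with compound.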
# [14] = NCI Yeast Anticancer Drug Screen. Data for the sgs1 strain (AID 173);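 further: 0% = growth of vehicle-only control cultures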; conditions: S. cerevisiae sgs1 mutant, stronger effect = higher value
# Method in brief: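 Each compound was added to cultures of the altered yeast strain. Growth was recorded, and inhibition was derived by comparison with vehicle controls.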
# [15] = NCI Yeast Anticancer Drug Screen. Data for the mlh1 rad18 strain (AID 175); conditions: S. cerevisiae mlh1 rad18 strain growth inhibition, stronger effect = higher value
# Method in brief: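 Genetically defined yeast (DNA repair-deficient) exposed to compounds; growth inhibition determined relative to vehicle.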
# [16] = NCI Yeast Anticancer Drug Screen. Data for the rad18 strain (AID 177); conditions: S. cerevisiae rad18 mutant growth inhibition, stronger effect = higher value
# Method in brief: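 Vehicle-treated cultures served as the baseline for scoring compound-induced growth inhibition in DNA-repair-mutant yeast.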
# [17] = at 5.0 µM (retest, dose inferred, filed as 0.5)
# [18] = at 50.0 µM (retest, dose inferred, filed as 5.0)
smiles,measurement,setting,value
Cc1nc(-[n+]2nc(-c3ccncc3)nn2-c2ccccc2)sc1C,growth inhibition,[1]; at 1.2 µM,-2%
same,growth inhibition,[1]; at 3.7 µM,-2%
same,growth inhibition,[1]; at 11.0 µM,0%
same,growth inhibition,[1]; at 33.0 µM,38%
same,growth inhibition,[1]; at 100.0 µM,5%
same,growth inhibition,[2]; at 1.2 µM,-1%
same,growth inhibition,[2]; at 3.7 µM,-2%
same,growth inhibition,[2]; at 11.0 µM,-14%
same,growth inhibition,[2]; at 33.0 µM,9%
same,growth inhibition,[2]; at 100.0 µM,-11%
same,growth inhibition,[3]; at 1.2 µM,3%
same,growth inhibition,[3]; at 3.7 µM,16%
same,growth inhibition,[3]; at 11.0 µM,41%
same,growth inhibition,[3]; at 33.0 µM,44%
same,growth inhibition,[3]; at 100.0 µM,36%
same,growth inhibition,[4]; at 1.2 µM,-4%
same,growth inhibition,[4]; at 3.7 µM,-5%
same,growth inhibition,[4]; at 11.0 µM,8%
same,growth inhibition,[4]; at 33.0 µM,54%
same,growth inhibition,[4]; at 100.0 µM,78% (active)
same,growth inhibition,[5]; at 1.2 µM,-3%
same,growth inhibition,[5]; at 3.7 µM,-46%
same,growth inhibition,[5]; [17],1%
same,growth inhibition,[5]; at 11.0 µM,3%
same,growth inhibition,[5]; at 33.0 µM,48%
same,growth inhibition,[5]; [18],21%
same,growth inhibition,[5]; at 50.0 µM,66.2%
same,growth inhibition,[5]; at 100.0 µM,58%
same,growth inhibition,[6]; at 1.2 µM,-1%
same,growth inhibition,[6]; at 3.7 µM,-2%
same,growth inhibition,[6]; [17],0%
same,growth inhibition,[6]; at 11.0 µM,-3%
same,growth inhibition,[6]; at 33.0 µM,33%
same,growth inhibition,[6]; [18],-28%
same,growth inhibition,[6]; at 50.0 µM,78.5% (active)
same,growth inhibition,[6]; at 100.0 µM,39%
same,growth inhibition,[7]; at 1.2 µM,-2%
same,growth inhibition,[7]; at 3.7 µM,-3%
same,growth inhibition,[7]; at 11.0 µM,-7%
same,growth inhibition,[7]; at 33.0 µM,8%
same,growth inhibition,[7]; at 100.0 µM,1%
same,growth inhibition,[8]; [17],7%
same,growth inhibition,[8]; [18],76% (active)
same,growth inhibition,[8]; at 50.0 µM,74.8% (active)
same,growth inhibition,[9]; at 1.2 µM,-4%
same,growth inhibition,[9]; at 3.7 µM,-3%
same,growth inhibition,[9]; at 11.0 µM,-6%
same,growth inhibition,[9]; at 33.0 µM,25%
same,growth inhibition,[9]; at 100.0 µM,14%
same,growth inhibition,[10]; [17],0%
same,growth inhibition,[10]; [18],11%
same,growth inhibition,[10]; at 50.0 µM,63.9%
same,growth inhibition,[11]; at 1.2 µM,-1%
same,growth inhibition,[11]; at 3.7 µM,-5%
same,growth inhibition,[11]; [17],-45%
same,growth inhibition,[11]; at 11.0 µM,-5%
same,growth inhibition,[11]; at 33.0 µM,38%
same,growth inhibition,[11]; [18],60%
same,growth inhibition,[11]; at 50.0 µM,48%
same,growth inhibition,[11]; at 100.0 µM,18%
same,growth inhibition,[12]; at 1.2 µM,-2%
same,growth inhibition,[12]; at 3.7 µM,2%
same,growth inhibition,[12]; at 11.0 µM,18%
same,growth inhibition,[12]; at 33.0 µM,50%
same,growth inhibition,[12]; at 100.0 µM,72% (active)
same,growth inhibition,[13]; at 1.2 µM,-2%
same,growth inhibition,[13]; at 3.7 µM,-5%
same,growth inhibition,[13]; at 11.0 µM,7%
same,growth inhibition,[13]; at 33.0 µM,58%
same,growth inhibition,[13]; at 100.0 µM,72% (active)
same,growth inhibition,[14]; at 1.2 µM,-2%
same,growth inhibition,[14]; at 3.7 µM,7%
same,growth inhibition,[14]; at 11.0 µM,45%
same,growth inhibition,[14]; at 33.0 µM,69%
same,growth inhibition,[14]; at 100.0 µM,77% (active)
same,growth inhibition,[15]; [17],3%
same,growth inhibition,[15]; [18],48%
same,growth inhibition,[15]; at 50.0 µM,76.2% (active)
same,growth inhibition,[16]; at 1.2 µM,1%
same,growth inhibition,[16]; at 3.7 µM,3%
same,growth inhibition,[16]; at 11.0 µM,7%
same,growth inhibition,[16]; at 33.0 µM,46%
same,growth inhibition,[16]; at 100.0 µM,45%
